{"source": "PubChem BioAssay AID1778", "about": "(Sanford-Burnham Center for Chemical Genomics, 2009)", "note": "The campaign covered roughly 290,000 compounds. About 260 (0.09%) were called active. For the sample, actives were picked, then their nearest neighbours and some compounds at random. Results with a measured potency or affinity are listed apart. Values without a mark were called inactive. Cut-off read from the data, not from the text of the source: active = inhibition above about 50%; inactive = the rest.", "data": [{"target": "Kappa-type opioid receptor (Homo sapiens) (UniProt P41145)", "sequence (P41145 whole entry, looked up)": "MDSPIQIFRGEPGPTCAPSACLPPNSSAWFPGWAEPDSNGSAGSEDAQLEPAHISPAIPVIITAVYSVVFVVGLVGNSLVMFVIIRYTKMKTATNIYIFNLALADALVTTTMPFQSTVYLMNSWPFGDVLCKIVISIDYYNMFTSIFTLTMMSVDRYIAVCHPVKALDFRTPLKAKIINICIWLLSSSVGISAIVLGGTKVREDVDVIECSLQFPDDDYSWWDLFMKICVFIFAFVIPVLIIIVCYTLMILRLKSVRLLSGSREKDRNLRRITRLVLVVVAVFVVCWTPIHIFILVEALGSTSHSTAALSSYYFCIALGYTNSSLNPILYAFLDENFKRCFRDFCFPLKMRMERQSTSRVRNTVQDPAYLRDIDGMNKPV", "assay": "kappa opioid receptor blockers – cell-based, luminescence, uHTS (AID 1778)", "settings": "KOR beta-arrestin recruitment, antagonist mode, active compounds read high; at 10 µM unless noted", "values": [{"smiles": "Cc1[nH]c2ccccc2c1/C=N/n1cnnc1", "inhibition": "-34.7%"}, {"smiles": "O=C(CSC1=NC(=O)C(c2ccccc2)C(=O)N1)Nc1cccc(Cl)c1", "note": "(stereo not given)", "inhibition": "-48.8%"}, {"smiles": "CCOC(=O)c1c(CN2CCCCC2)n(C)c2ccc(OC)c(S(=O)(=O)c3ccccc3)c12", "inhibition": "4.2%"}, {"smiles": "Cc1cccc(NC(=O)COC(=O)c2ccccc2SCC(=O)N2CCCC2)c1", "inhibition": "30.1%"}, {"smiles": "Cc1nc(NC(=O)CSC2=NCCS2)sc1C(=O)N(C)C", "inhibition": "-22.6%"}, {"smiles": "Cc1c(N2C(=O)/C(=C/c3ccccc3)SC2=S)c(=O)n(-c2ccccc2)n1C", "inhibition": "-9.4%"}, {"smiles": "C/C(=N\\NC(=O)c1cc(Br)ccc1O)c1cccs1", "inhibition": "-5.5%"}, {"smiles": "Cc1csc(SCC(=O)NC(=O)C2CCCCC2)n1", "inhibition": "-17.4%"}, {"smiles": "CCc1nnc(NC(=O)c2ccc3ccccc3n2)s1", "inhibition": "0.1%"}, {"smiles": "Cc1ccc(NS(=O)(=O)c2cccc3cccnc23)c(Br)c1", "inhibition": "-14.5%"}, {"smiles": "COc1ccccc1N1CCN(CC(=O)c2c(C)[nH]c3ccccc23)CC1", "inhibition": "-0.2%"}, {"smiles": "O=C(NNC(=O)C12CC3CC(CC(C3)C1)C2)c1cnccn1", "inhibition": "27.4%"}, {"smiles": "CC(C)c1nc2sc3c(c2c(=O)n1N)CC(C)(C)OC3", "inhibition": "13%"}, {"smiles": "CCOC(=O)c1cc2c(ccc3ccccc32)oc1=O", "inhibition": "-26.8% [at 20 µM]"}, {"smiles": "Cc1ccc(C(=O)CC(=O)c2ccccc2)cc1", "inhibition": "-30.1% [at 20 µM]"}, {"smiles": "CS(=O)(=O)c1ccc2nc(NC(=O)c3ccc(Cl)cc3)sc2c1", "inhibition": "-55% [at 20 µM]"}, {"smiles": "COC(=O)c1c(NC(=O)/C=C/C(=O)O)sc(Cc2ccccc2)c1C", "inhibition": "14.3%"}, {"smiles": "CCOC(=O)C(=O)N1CCC(Cc2ccccc2)CC1", "inhibition": "31.7%"}, {"smiles": "Cc1nc(CSc2ccc(Cl)cc2)cs1", "inhibition": "1.3%"}, {"smiles": "CC(CCc1ccc(O)cc1)NCCC(c1ccccc1)c1ccccc1", "note": "(stereo not given)", "inhibition": "42.6%"}, {"smiles": "COc1ccc(/C=C/C(=O)OCC(=O)N2CC(=O)Nc3ccccc32)cc1S(=O)(=O)N1CCOCC1", "inhibition": "-27.5%"}, {"smiles": "CN(CC(=O)Nc1cccnc1)S(=O)(=O)c1cc(Cl)ccc1Cl", "inhibition": "4.2%"}, {"smiles": "O=C(CSc1nc2ccsc2c(=O)n1CC1CCC(C(=O)O)CC1)c1ccc(F)cc1", "note": "(stereo not given)", "inhibition": "18.5%"}, {"smiles": "CC1(C)CC(=O)c2cc(OCC(=O)NCCN3CCOCC3)ccc2O1", "inhibition": "-16.7%"}, {"smiles": "COc1ccc(N(C(=O)c2ccco2)S(=O)(=O)c2ccccc2)cc1", "inhibition": "-19.2%"}]}]}
